Screening results: PubChem BioAssay, National Center for Advancing Translational Sciences (NCATS)
The sample as a whole holds a higher share of hits than the screen did.
KDM5B inh – blocks human KDM5B histone demethylase activity; Q9UGL1; KDM5B demethylase, FDH-coupled NADH fluorescence (FDH is formaldehyde dehydrogenase); Potency, µM (doses to about 57.7 µM), most hits filed as inhibitors; hit rate 2.6% among 220,000; active means well fitted inhibition curve with a large enough effect; further: 0% is about no effect; nearly all actives have a fitted effect of over 70% in size
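Here, H3K4me3 peptide (12.5 µM in substrate mix) is demethylated by KDM5BΔAP, 200 nM final, after 10 min compound exposure. Formaldehyde product is coupled through FDH (0.25 U/mL in mix) to NADH fluorescence; 30-min ΔRFU feeds dose-response curves.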
An asterisk follows results filed as active. Potency means the concentration at half of the fitted maximal effect.

For CCCCSCCCNC(=O)c1cn(CC)c2ccc(S(=O)(=O)N3CCOCC3)cc2c1=O the results were KDM5B inh inactive.
For O=C(NCc1nnc(SCC(=O)N2CCN(c3ccccc3)CC2)o1)c1ccccc1 the results were KDM5B inh inactive.
`Cc1ccc(C(=O)N2CCn3c(nnc3-c3ccccc3)C2)cc1` gave KDM5B inh inactive.
`COc1ccc([C@H]2CN(C(=O)C3(c4ccc(F)cc4)CC3)C[C@@H]2N)cc1` gave KDM5B inh inactive.
Screening CN1C(=O)c2ccccc2Sc2ccc(NC(=O)NCc3ccccc3Br)cc21 returned KDM5B inh inactive.
For O=C(Nc1nncs1)c1cc(-c2ccncc2)nc2ccc(Cl)cc12 the results were KDM5B inh inactive.
Screening COc1ccc(-c2cc3c(ccn3C)c(C(=O)NCCc3cnc[nH]3)n2)cn1 returned KDM5B inh 35µM*.
O=C(NCc1cccs1)c1nc(-c2ccccc2)c2ccccn12 was read as KDM5B inh 11µM*.
Cc1nc([C@@H]2CN(C(=O)Cc3ccc(S(C)(=O)=O)cc3)C[C@H]2C(N)=O)n[nH]1 was read as KDM5B inh inactive.
`COc1ccc(N2CCN(C(=O)CCCCn3c(=O)[nH]c4ccsc4c3=O)CC2)cc1` gave KDM5B inh inactive.
`Cc1ccc(-c2nc3ccccc3[nH]2)cc1NC(=O)COc1ccccc1[N+](=O)[O-]` gave KDM5B inh inactive.
For O=C(NCCc1ccc(Cl)cc1)c1cc2ccccn2n1 the results were KDM5B inh inactive.
For CCNC(=O)c1cccnc1OC1CCN(C(=O)c2ccccc2)C1 (stereo not given) the results were KDM5B inh inactive.
For COc1ccc(CCc2nc3nccc(-c4cccc(OC)c4)n3n2)cc1 the results were KDM5B inh 18µM*.
Screening O=C(O)c1ccc(-c2cccnc2)cc1 returned KDM5B inh inactive.
Screening Cn1cc([C@@H](NC(=O)c2n[nH]c3c2CCC3)C2CC(O)C2)cn1 (stereo not given in full) returned KDM5B inh inactive.
Screening CC(=O)N1CCC(c2nnc3n2CCNC3)CC1 returned KDM5B inh 112µM*.
Screening Cc1ccccc1CC(=O)N1CCN(c2ncnc3nc[nH]c23)CC1 returned KDM5B inh inactive.
Screening c1cncc(-c2cc(-c3ccc4cn[nH]c4c3)cn3cncc23)c1 returned KDM5B inh 35µM*.
For N#Cc1cccnc1NCCNc1ccc2ccccc2n1 the results were KDM5B inh inactive.
Screening COc1ccc(CN2CCC3CC(=O)NCCC3C2)cc1 (stereo not given) returned KDM5B inh inactive.
For O=C(NCCCN1CCCC1=O)c1c(OCC2CC2)cc(=O)n2c1CCCCC2 the results were KDM5B inh inactive.
For Cc1ccccc1NC(=O)Nc1ccnn1C1CCN(C(=O)c2ccc[nH]2)CC1 the results were KDM5B inh inactive.
Screening CC(=O)c1ccc2c(c1)OCCOCCOc1ccccc1OCCOCCO2 returned KDM5B inh inactive.
For CC(Sc1nnc(C2CC2)o1)C(=O)c1c[nH]c2ccccc12 (stereo not given) the results were KDM5B inh inactive.
`O=C(c1nc(-c2cccc(C(F)(F)F)c2)c2ccccn12)N1CCN(c2ncccn2)CC1` gave KDM5B inh 25µM*.
Screening Cc1ccc(-c2ccc3nnc(CNC(=O)COc4cccc(C)c4)n3n2)cc1 returned KDM5B inh 10µM*.
Screening Cc1cccc(O[C@H]2COCCN(C(=O)c3ccc(C(F)(F)F)cc3)C2)n1 returned KDM5B inh inactive.
Screening COc1cncc(-c2cc(C(=O)NCc3cccnc3)c3c(c2)N(C)CCO3)c1 returned KDM5B inh inactive.
For O=C(O)CCC(=O)NNc1nc(-c2ccccc2)c2cc(Cl)ccc2n1 the results were KDM5B inh inactive.
Cc1cc(C)cc(NC(=O)CSc2nc3ncccc3[nH]2)c1 was read as KDM5B inh inactive.
Screening COc1cc(-c2noc(-c3ccc(N4CCOCC4)c([N+](=O)[O-])c3)n2)cc(OC)c1OC returned KDM5B inh inactive.
CCN(CC)c1ccc2nnc(CCC(=O)N3CCC(C)CC3)n2n1 was read as KDM5B inh inactive.
Screening CCc1ccc(S(=O)(=O)c2nnn3c2nc(NCCC(C)C)c2cc(Cl)ccc23)cc1 returned KDM5B inh inactive.
For CCNc1c(NC(=O)Nc2ccc(C)c(Cl)c2)c(=O)oc2ccccc12 the results were KDM5B inh inactive.
Screening Cc1oc(-c2ccccc2)nc1CSc1nc2ncccc2[nH]1 returned KDM5B inh inactive.
COc1ccc(Cl)cc1NC(=O)N1CCN(c2ccccc2OC)CC1 was read as KDM5B inh inactive.
`O=S(=O)(NC[C@H]1O[C@@H](CO)[C@@H](O)[C@H]1N1CCN(c2ncccn2)CC1)c1ccccc1` gave KDM5B inh inactive.
`Cc1noc2c(NCCN3CCOCC3)cc(-c3cccc(C(F)(F)F)c3)nc12` gave KDM5B inh inactive.
For CC(C)n1nc(OC(C)(C)C(=O)NCCOc2ccccc2)c2cc(CN3CCOCC3)ccc21 the results were KDM5B inh 28µM*.
Screening COc1ccc(C(C)=O)cc1COC(=O)Cc1ccc(Cl)cc1 returned KDM5B inh inactive.
`CCN(CC)S(=O)(=O)c1ccc2c(c1)N(CC(=O)Nc1ccc(F)cc1)C(=O)CO2` gave KDM5B inh inactive.
CCn1cc(-c2ccc(Cl)cc2)cc1C(=O)NCCN1CCOCC1 was read as KDM5B inh inactive.
Cc1noc(-c2ccc(OC3CN(C(=O)c4cccc5[nH]ccc45)C3)cc2)n1 was read as KDM5B inh 28µM*.
Screening COc1ccc(CC(=O)Nc2ccc(OC)c3ncccc23)cc1 returned KDM5B inh inactive.
Cc1ccc(-c2nc(C(=O)NCCc3ccccc3)no2)cc1 was read as KDM5B inh inactive.
`N#Cc1cccc(C(=O)N2CCC3(CC2)CC(Cc2ccc(F)cc2)CCO3)c1` (stereo not given) gave KDM5B inh inactive.
For COc1ccccc1-c1cc2c(ccn2C)c(C(=O)NCC2CCN(C)C(=O)C2)n1 (stereo not given) the results were KDM5B inh inactive.
Screening CCOc1ccc(C(=O)NC2CCN(c3cc(-c4ccc(F)cc4)[nH]n3)CC2)cc1 returned KDM5B inh inactive.
`Nc1ncncc1-c1noc([C@@H]2CCCN2Cc2cnc3ccccc3c2)n1` gave KDM5B inh inactive.
For CN(C)Cc1cccc(-c2cc3c(ccn3Cc3ccncc3)c(N3CCOCC3)n2)c1 the results were KDM5B inh 40µM*.
For Cc1noc(-c2ccn3c(CNC(=O)Cc4ccccc4Cl)nnc3c2)n1 the results were KDM5B inh 25µM*.
CC(=O)N[C@@H]1CN(Cc2ccc(C)cn2)C[C@H]1CO was read as KDM5B inh inactive.
Screening O=C(CCN=C1NS(=O)(=O)c2ccccc21)NCCc1ccccn1 returned KDM5B inh inactive.
`COC(=O)c1ccccc1NS(=O)(=O)c1cc2c(cc1C)N(C)CCO2` gave KDM5B inh inactive.
